Assay results as given in the supplement of paper PMC12045047.
Structures can show the parent of a compound that is named as a salt. Values without a mark were called inactive.

Each compound was assayed on primary human airway basal cells (HBEC, luciferase-transduced) (assay: proliferation (luciferase bioluminescence) Z score relative to plate mean; higher = more proliferation / more cells, active = 1.96 or more). Details: donor: 1; 0.5 µM; library: ENZO Libraries; 4 days.
Description: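 Primary human bronchial epithelial (airway basal) cells from two donors, lentivirally transduced with pHIV-Luc-ZsGreen, were seeded at 2000 cells/well in 384-well plates in FAD medium with ENZO or Prestwick library compounds and cultured for 4 days. Luciferin was then added and bioluminescence was read as a measure of cell number. Relative light units were converted to Z scores against the plate, and the mean of triplicate wells is reported.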

Q: O=c1cc(N2CCOCC2)oc2c(-c3ccccc3)cccc12 was tested. Which proliferation did it give?
A: -0.437

Q: O=C1c2ccccc2C(=O)c2c(NCCc3ccc(O)cc3)ccc(NCCc3ccc(O)cc3)c21 was tested. Which proliferation did it give?
A: 0.275

Q: O=C[C@@H]1CCCN1C(=O)[C@@H]1CCCN1C(=O)OCc1ccccc1 [Z-Prolyl-prolinal] was tested. Which proliferation did it give?
A: -0.531

Q: Which proliferation does the source give for N=C(N)Nc1ccc(C(=O)Oc2ccc3cc(C(=N)N)ccc3c2)cc1 [Nafamostat mesylate] here?
A: 0.0117

Q: Which proliferation does the source give for Cc1cc2ncc(-c3ccccc3)nc2cc1C here?
A: 5.22 (active)

Q: With O=C(O)CNC(=O)C(CS)Cc1ccccc1 (racemic) [DL-Thiorphan] as the compound, how does the proliferation read?
A: 0.124

Q: How did the proliferation turn out when O=C(NCCCCN1CCOCC1)c1cc2ccccc2o1 was run?
A: -0.215

Q: How did the proliferation turn out when Cn1cnc2nc(NCCO)nc(NCc3ccccc3)c21 [Iso-olomoucine] was run?
A: 0.048

Q: Which proliferation does the source give for CC(C)C[C@H](NP(=O)(O)O[C@@H]1O[C@@H](C)[C@H](O)[C@@H](O)[C@H]1O)C(=O)N[C@@H](Cc1c[nH]c2ccccc12)C(=O)O [Phosphoramidon] here?
A: -0.109

Q: Which proliferation does the source give for Nc1ncn([C@H]2C[C@H](O)[C@@H](CO)O2)c(=O)n1 [5-Aza-2'-deoxycytidine] here?
A: -0.383

Q: For NCC1CCC(C(=O)N[C@@H](Cc2ccccc2)C(=O)Nc2ccc(CC(=O)O)cc2)CC1 (stereo not given in full), which proliferation is on record?
A: 0.228

Q: For CCOC(=O)[C@H](CCc1ccccc1)N[C@@H](C)C(=O)N1CCC[C@H]1C(=O)O [Enalapril], which proliferation is on record?
A: -0.154

Q: For CC(C)C[C@H](NC(=O)[C@H]1O[C@@H]1C(=O)O)C(=O)NCCCCN=C(N)N, which proliferation is on record?
A: -0.0103

Q: With Oc1c2ccccc2c2c3c(cccc13)N=N2 as the compound, how does the proliferation read?
A: 0.134

Q: For O=C(O)c1cc(N(Cc2ccccc2O)Cc2cc(O)ccc2O)ccc1O [Lavendustin A], which proliferation is on record?
A: -0.351

Q: CO[C@@H]1[C@H](OC(=O)/C=C/C=C/C=C/C=C/C(=O)O)CC[C@]2(CO2)[C@H]1[C@@]1(C)O[C@@H]1CC=C(C)C [Fumagillin] was tested. Which proliferation did it give?
A: -1.58

Q: With CCOC(=O)c1ccc(OC(=O)CCCCCNC(=N)N)cc1 [Gabexate mesylate] as the compound, how does the proliferation read?
A: -0.301

Q: How did the proliferation turn out when CCC(C)[C@H](NS(=O)(=O)c1cccc2ccccc12)C(=O)N[C@H](C=O)Cc1c[nH]c2ccccc12 (stereo not given in full) was run?
A: -0.192

Q: Oc1ccc(/C=C/c2cc(O)cc(O)c2)cc1 [Resveratrol] was tested. Which proliferation did it give?
A: 1.08

Q: Which proliferation does the source give for CCCC[C@@H](C=O)NC(=O)[C@H](CC(C)C)NC(=O)OCc1ccccc1 [Calpeptin] here?
A: -0.319

Same assay, conditions: donor: 1; 5 µM; library: ENZO Libraries; 4 days

Q: Which proliferation does the source give for O=c1cc(N2CCOCC2)oc2c(-c3ccccc3)cccc12 here?
A: -0.857

Q: O=C1c2ccccc2C(=O)c2c(NCCc3ccc(O)cc3)ccc(NCCc3ccc(O)cc3)c21 was tested. Which proliferation did it give?
A: -0.000622

Q: How did the proliferation turn out when O=C[C@@H]1CCCN1C(=O)[C@@H]1CCCN1C(=O)OCc1ccccc1 [Z-Prolyl-prolinal] was run?
A: -0.515

Q: Which proliferation does the source give for N=C(N)Nc1ccc(C(=O)Oc2ccc3cc(C(=N)N)ccc3c2)cc1 [Nafamostat mesylate] here?
A: -0.0211

Q: With Cc1cc2ncc(-c3ccccc3)nc2cc1C as the compound, how does the proliferation read?
A: 2.1 (active)

Q: How did the proliferation turn out when O=C(O)CNC(=O)C(CS)Cc1ccccc1 (racemic) [DL-Thiorphan] was run?
A: -0.0316

Q: How did the proliferation turn out when O=C(NCCCCN1CCOCC1)c1cc2ccccc2o1 was run?
A: -0.00355

Q: For Cn1cnc2nc(NCCO)nc(NCc3ccccc3)c21 [Iso-olomoucine], which proliferation is on record?
A: 0.096

Q: Which proliferation does the source give for CC(C)C[C@H](NP(=O)(O)O[C@@H]1O[C@@H](C)[C@H](O)[C@@H](O)[C@H]1O)C(=O)N[C@@H](Cc1c[nH]c2ccccc12)C(=O)O [Phosphoramidon] here?
A: 0.079

Q: How did the proliferation turn out when Nc1ncn([C@H]2C[C@H](O)[C@@H](CO)O2)c(=O)n1 [5-Aza-2'-deoxycytidine] was run?
A: -0.302

Q: NCC1CCC(C(=O)N[C@@H](Cc2ccccc2)C(=O)Nc2ccc(CC(=O)O)cc2)CC1 (stereo not given in full) was tested. Which proliferation did it give?
A: 0.079

Q: For CCOC(=O)[C@H](CCc1ccccc1)N[C@@H](C)C(=O)N1CCC[C@H]1C(=O)O [Enalapril], which proliferation is on record?
A: -0.126

Q: Which proliferation does the source give for CC(C)C[C@H](NC(=O)[C@H]1O[C@@H]1C(=O)O)C(=O)NCCCCN=C(N)N here?
A: -0.0032

Q: With Oc1c2ccccc2c2c3c(cccc13)N=N2 as the compound, how does the proliferation read?
A: -0.168

Q: How did the proliferation turn out when O=C(O)c1cc(N(Cc2ccccc2O)Cc2cc(O)ccc2O)ccc1O [Lavendustin A] was run?
A: -0.457

Q: CO[C@@H]1[C@H](OC(=O)/C=C/C=C/C=C/C=C/C(=O)O)CC[C@]2(CO2)[C@H]1[C@@]1(C)O[C@@H]1CC=C(C)C [Fumagillin] was tested. Which proliferation did it give?
A: -0.343

Q: Which proliferation does the source give for CCOC(=O)c1ccc(OC(=O)CCCCCNC(=N)N)cc1 [Gabexate mesylate] here?
A: 0.0316

Q: How did the proliferation turn out when CCC(C)[C@H](NS(=O)(=O)c1cccc2ccccc12)C(=O)N[C@H](C=O)Cc1c[nH]c2ccccc12 (stereo not given in full) was run?
A: -0.56

Q: How did the proliferation turn out when Oc1ccc(/C=C/c2cc(O)cc(O)c2)cc1 [Resveratrol] was run?
A: 3.39 (active)

Q: For CCCC[C@@H](C=O)NC(=O)[C@H](CC(C)C)NC(=O)OCc1ccccc1 [Calpeptin], which proliferation is on record?
A: 0.152
